Source: PubChem BioAssay (NCATS)
Inconclusive results are not listed. Calls of active or inactive are those of the source. Calls come from the whole dose curve; as a rule, active = well fitted cell-killing curve with a large enough effect; inconclusive = small, poorly fitted or top-dose-only effect, or effect the other way; inactive = flat fitted curve, though single readings scatter.

Legend:
Test in all cases: Primary qHTS to identify gynecologic anti-cancer compounds using libraries of approved drugs and bioactive compounds (AID 1345084); note: nearly all actives have a fitted effect of over 55% in size
Settings in all cases: Gynecologic cancer cell panel viability, ATPlite luminescence, 48 h; series mostly up to 57.5 µM
PA-1 = tested on: PA-1
Outline: (§1)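 In this quantitative HTS, cell killing is estimated from loss of ATP-dependent luciferase light. Cells see five compound concentrations over a 48 h exposure.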

SKOV3 = tested on: SKOV3
Outline: as §1

Tov-21-G = tested on: Tov-21-G
Outline: as §1

Tov112D = tested on: Tov112D
Outline: as §1
% is set by controls: 0 for no effect and ±100 for the full control effect.

COc1cc(C2Oc3c(OC)cc(/C=C/C(=O)OC4CC(O)(C(=O)O)CC(O)C4O)cc3C2CO)ccc1O (stereo not given)
inactive: Potency (PA-1) | Potency (SKOV3) | Potency (Tov-21-G) | Potency (Tov112D)

C[C@@H]1O[C@@H](O[C@H]2[C@H](OC(=O)[C@]34CCC(C)(C)C[C@H]3C3=CCC5[C@@]6(C)CC[C@H](O[C@@H]7O[C@H](CO[C@@H]8OC[C@H](O)[C@H](O)[C@H]8O)[C@@H](O)[C@H](O)[C@H]7O)C(C)(C)C6CC[C@@]5(C)[C@]3(C)C[C@H]4O)OC[C@@H](O)[C@@H]2O)[C@H](O)[C@H](O[C@@H]2OC[C@](O)(CO)[C@H]2O)[C@H]1O[C@@H]1OC[C@H](O)[C@H](O[C@@H]2OC[C@@H](O)[C@H](O)[C@H]2O)[C@H]1O (stereo not given in full)
inactive: activity change, negative = cytotoxicity (PA-1) -3.2% [at 6.55 µM] | activity change, negative = cytotoxicity (SKOV3) 6.12% [at 6.55 µM] | activity change, negative = cytotoxicity (Tov-21-G) 4.71% [at 6.55 µM] | activity change, negative = cytotoxicity (Tov112D) 0.0459% [at 6.55 µM]

C[C@H]1CC[C@H]2[C@@H](C=C[C@@](C)(O)[C@]2(C)C(=O)CCO)C1
inactive: Potency (PA-1) | Potency (SKOV3) | Potency (Tov-21-G) | Potency (Tov112D)

CCCC/C=C\CCCCCc1cc(=O)c2ccccc2n1C
inactive: Potency (PA-1) | Potency (SKOV3) | Potency (Tov-21-G) | Potency (Tov112D)

C=C(COC(=O)C(C)C)C1Oc2cc(C(C)=O)ccc2C1OC(=O)C(C)C (stereo not given)
inactive: Potency (PA-1) | Potency (SKOV3) | Potency (Tov-21-G) | Potency (Tov112D)

CC(C)=CCC(O)[C@](C)(O)C1[C@H](O)C[C@@]2(C)C3CC=C4C(C[C@H](O)[C@@H](O[C@@H]5O[C@H](CO)[C@@H](O)[C@H](O)[C@H]5O)C4(C)C)[C@]3(C)C(=O)C[C@]12C (stereo not given in full)
inactive: Potency (PA-1) | Potency (SKOV3) | Potency (Tov-21-G) | Potency (Tov112D)

COc1ccc(OC2OC(CO[C@@H]3O[C@@H](C)[C@H](O)[C@@H](O)[C@H]3O)C(O)C(O)C2O)cc1OC (stereo not given in full)
inactive: Potency (PA-1) | Potency (SKOV3) | Potency (Tov-21-G) | Potency (Tov112D)

COc1ccnc(CCc2nc3ncccc3[nH]2)c1
inactive: Potency (PA-1) | Potency (SKOV3) | Potency (Tov-21-G) | Potency (Tov112D)

CC1=C(CO)C2(C)CCCC(C)(C)C2C(O)C1O (stereo not given)
inactive: Potency (PA-1) | Potency (SKOV3) | Potency (Tov-21-G) | Potency (Tov112D)

COC(=O)C1=COC(OC2OC(CO)C(O)C(O)C2O)C2C(COC(=O)/C=C/c3ccc(O)c(O)c3)C(O)C(O)C12 (stereo not given)
inactive: Potency (PA-1) | Potency (SKOV3) | Potency (Tov-21-G) | Potency (Tov112D)

CC(C)C[C@H](NC(=O)[C@@H]1O[C@H]1C(=O)O)C(=O)NCCCCN=C(N)N
inactive: Potency (PA-1) | Potency (SKOV3) | Potency (Tov-21-G) | Potency (Tov112D)

Cc1onc(-c2c(Cl)cccc2Cl)c1CC(=O)NCc1ccc(OCC(F)(F)F)nc1
inactive: Potency (PA-1) | Potency (SKOV3) | Potency (Tov-21-G) | Potency (Tov112D)

Cc1noc2c1-c1ccccc1C(c1ccc(Cl)cc1)=N[C@H]2CC(N)=O
inactive: Potency (PA-1) | Potency (SKOV3) | Potency (Tov-21-G) | Potency (Tov112D)

C/C=C/C1OC2=C(C(=O)OC2(C)O)C(O)C1O (stereo not given)
inactive: Potency (PA-1) | Potency (SKOV3) | Potency (Tov-21-G) | Potency (Tov112D)

C=CC(C)(O)CC/C=C(\C)C(=O)O[C@@H]1[C@@H](O)[C@H](OC(C)(C=C)CC/C=C(\C)C(=O)O)O[C@H](CO)[C@H]1OC(=O)/C(C)=C/CCC(C)(O)C=C (stereo not given in full)
inactive: Potency (PA-1) | Potency (SKOV3) | Potency (Tov-21-G) | Potency (Tov112D)

CCc1nnc(NS(=O)(=O)c2ccc(NC(=S)NC(=O)/C=C/c3ccc(F)cc3)cc2)s1
inactive: Potency (PA-1) | Potency (SKOV3) | Potency (Tov-21-G) | Potency (Tov112D)

C=CCC/C=C/C#CCCCCCCCC[C@H]1C(=O)O[C@H](C)[C@@H]1O
inactive: Potency (PA-1) | Potency (SKOV3) | Potency (Tov-21-G) | Potency (Tov112D)

CC(O)/C=C/C1(O)C(C)C(O)C(O[C@@H]2O[C@H](CO)[C@@H](O)[C@H](O)[C@H]2O)CC1(C)C (stereo not given in full)
inactive: Potency (PA-1) | Potency (SKOV3) | Potency (Tov-21-G) | Potency (Tov112D)

CC(=O)O[C@@H]1[C@H](OC(C)=O)C[C@@]2(C)C(CC[C@@H](C)[C@]23Cc2c(O)cc4c(c2O3)CN([C@@H](CCC(=O)O)C(=O)O)C4=O)C1(C)C (stereo not given in full)
inactive: Potency (PA-1) | Potency (SKOV3) | Potency (Tov-21-G) | Potency (Tov112D)

O=C(Nc1ccc(N2CCC(C(=O)N3CCOCC3)CC2)cc1)c1cnc(Oc2ccccc2)nc1
inactive: Potency (PA-1) | Potency (SKOV3) | Potency (Tov-21-G) | Potency (Tov112D)

CC(C)c1cc2c(c(O)c1O)[C@@]13CCCC(C)(C)C1[C@@H](O)[C@@H]2OC3=O (stereo not given in full)
inactive: Potency (PA-1) | Potency (SKOV3) | Potency (Tov-21-G) | Potency (Tov112D)

CSCC1OC(n2cnc3c(=O)[nH]cnc32)C(O)C1O (stereo not given)
inactive: Potency (PA-1) | Potency (SKOV3) | Potency (Tov-21-G) | Potency (Tov112D)

CC(=O)c1[nH]cc(CCC(=O)O)c1CC(=O)O
inactive: Potency (PA-1) | Potency (SKOV3) | Potency (Tov-21-G) | Potency (Tov112D)

C=C1C[C@H](O)[C@@H](O)[C@@]2(C)C1[C@@H](O)[C@H]1OC(=O)C3[C@@H](C)[C@@H](O)[C@H](O)C2[C@]31C (stereo not given in full)
inactive: Potency (PA-1) | Potency (SKOV3) | Potency (Tov-21-G) | Potency (Tov112D)

CC1=C2C3OC(=O)C(C)C3(O)CCC2(C)CCC1 (stereo not given)
inactive: Potency (PA-1) | Potency (SKOV3) | Potency (Tov-21-G) | Potency (Tov112D)
